Results taken from PubChem BioAssay (NCATS).
Results filed as inconclusive are left out. Calls of active or inactive are those of the source. Calls follow the shape of the dose curve; as a rule, active = well fitted inhibition curve with a large enough effect; inconclusive = small, poorly fitted or top-dose-only effect; inactive = flat fitted curve, though single readings scatter.

Tested on: HEK293
Assay: Cytotoxic Profiling of Annotated Libraries Using Quantitative High-Throughput Screening (AID 1296008); also: nearly all actives have a fitted effect of over 60% in size
Details: Five cell lines viability, CellTiter-Glo ATP luminescence, 48-72 h; max response: hits give low values
Text: Cell-based phenotypic screening is a commonly used approach to discover biological pathways, novel drug targets, chemical probes and high-quality hit-to-lead molecules. Many hits identified from high-throughput screening campaign are ruled out through a series of follow-up potency, selectivity/specificity, and cytotoxicity assays. Prioritization of molecules with little or no cytotoxicity for a more in-depth downstream evaluation influence the future direction of projects, so cytotoxicity profiling of the screening libraries at early stage is essential for increasing the likelihood of candidate success. […] For the annotated library, we also examined the primary targets and mechanistic pathways regularly associated with cell death. To our knowledge, this is the first study to use high-throughput screening to profile large libraries for cytotoxicity assessment in both normal and cancer cell lines. In summary, the results generated here constitutes a valuable resource for the scientific community and provides insight on identifying cytotoxic compounds with particular mechanisms of action, and prioritizing compounds with suitable cytotoxicity profile for further evaluation.
A pintool (Kalypsys) was used to transfer 23 nL of compound solution to the 1536-well assay plates. After 48 or 72 hr incubation at 37 degree Celsius, 5% CO2 and 95% humidity, 2.5 uL of CellTiter-Glo (Promega) was dispensed into each well using a dispenser (Aspect Automation, St. Paul, MN) with solenoid valves (Lee Valves, Westbrook CT). Plates were left at room temperature for 10 min before imaging the ATP-coupled luminescence using a ViewLux microplate imager (PerkinElmer, Waltham, MA).
% is scaled to controls: 0 for no effect and ±100 for the full control effect; potency is read from the fitted curve at half-maximal effect.

| Structure (SMILES) | Potency | max response |
| --- | --- | --- |
| c1cn2cc(-c3ccc4cn[nH]c4c3)nc(Nc3ccc(N4CCOCC4)cc3)c2n1 | 18.4 µM (active) |  |
| Cc1cc(OCc2nc(-c3ccccc3Cl)cs2)ccc1OCC(=O)O |  | -1.87% (inactive) |
| CCC(C)/C=C(C)/C=C/c1cc2c(cn1)C(=O)C(C)(OC(C)=O)C(O)=C2Cl (stereo not given) |  | -0.415% (inactive) |
| CCN1CCN(Cc2ccc(NC(=O)c3ccc(C)c(/C=C/c4cnc5[nH]ccc5c4OC)c3)cc2C(F)(F)F)CC1 | 1.46 µM (active) |  |
| CCCC(=O)C1CCN(c2ncnc3c2CN(C(=O)c2ccc(-c4ccccc4)cc2)CC3)CC1 | 18.4 µM (active) |  |
| C/C1=C\C[C@]2(C)C(=O)C(O)=C([C@H](C)CO)[C@H]2C/C=C(\C)[C@@H](O)CC/C(C)=C/CC1 |  | 2.1% (inactive) |
| COc1ccc2nc(S(=O)(=O)Cc3ncc(C)c(OC)c3C)[nH]c2c1 | 16.4 µM (active) |  |
| COC(=O)[C@@H](O)[C@H]1[C@@]2(C)CC3(O)[C@@H](C(=O)[C@H]2O)[C@]24O[C@]25CC(=O)O[C@@H](c2ccoc2)[C@]5(C)CCC4[C@]13C (stereo not given in full) |  | -0.209% (inactive) |
| CC(C)C(C(=O)N(C)C(C)C(N)=O)N(C)C(=O)C1CCCN1C(=O)/C=C/C=C/C(O)C(C)O (stereo not given) |  | 4.88% (inactive) |
| Cn1cc(S(=O)(=O)c2ccc(Cl)cc2)c2cccc(N3CCNCC3)c21 | 6.51 µM (active) |  |
| COC1CC(O[C@H]2CC[C@@]3(C)C(CCC4C3[C@H](OC(C)=O)[C@@H](OC(=O)/C=C/c3ccccc3)[C@]3(C)C(C(C)=O)CC[C@]43O)C2)OC(C)C1OC1CC(OC)C(OC2CC(OC)C(OC3OC(C)C(OC4OC(CO)C(O)C(O)C4O)C(OC)C3O)C(C)O2)C(C)O1 (stereo not given in full) |  | -13.6% (inactive) |
| C=C[C@]1(C)C=C2CCC3C(C)(CCC[C@@]3(C)C(=O)O)C2CC1 (stereo not given in full) |  | 0.507% (inactive) |
| OC[C@H]1O[C@@H](O[C@H]2[C@H](OCc3ccccc3)O[C@H](CO[C@@H]3OC[C@@H](O)[C@H](O)[C@H]3O)[C@@H](O)[C@@H]2O)[C@H](O)[C@@H](O)[C@@H]1O |  | 0.36% (inactive) |
| CC1OC(O[C@H]2CC[C@@]3(C)C(CC[C@]4(C)C3CC=C3C5CC(C)(C)CC[C@]5(C(=O)OC5OC(CO)C(OC6OC(COC7OCC(O)C(O)C7O)C(O)C(O)C6O)C(O)C5O)CC[C@]34C)C2(C)C)C(O)C(O)C1OC1OCC(OC2OCC(O)C(O)C2O)C(O)C1O (stereo not given in full) |  | 1.98% (inactive) |
| C[C@H]1O[C@@H](O[C@H]2CC[C@@]3(C)C(CC[C@]4(C)C3CC=C3C5CC(C)(C)CC[C@]5(C(=O)O)CC[C@]34C(=O)O)C2(C)C)[C@H](O)[C@@H](O)[C@@H]1O (stereo not given in full) |  | -5.54% (inactive) |
| CS(=O)(=O)NCC1CCC(Nc2nc3c(s2)CCSc2ccccc2-3)CC1 (stereo not given) | 14.6 µM (active) |  |
| CN(C)C(=O)NC1CCC(CCN2CCN(c3cccc(Cl)c3Cl)CC2)CC1 (stereo not given) |  | -2.35% (inactive) |
| Cc1ccc(C)c(OCCn2cc(C(=O)O)c3ccccc32)c1 |  | -0.983% (inactive) |
| CO[C@H]1C[C@@H]2CC[C@@H](C)[C@@](O)(O2)C(=O)C(=O)N2CCCC[C@H]2C(=O)O[C@H]([C@H](C)C[C@H]2CC[C@@H](OP(C)(C)=O)[C@H](OC)C2)CC(=O)[C@H](C)/C=C(\C)[C@@H](O)[C@@H](OC)C(=O)[C@H](C)C[C@H](C)/C=C/C=C/C=C/1C | 0.0064 µM (active) |  |
| COCCOc1ccc(N2CCN(CCn3ncc4c3nc(N)n3nc(-c5ccco5)nc43)CC2)cc1 |  | -9.01% (inactive) |

| Structure (SMILES) | Potency | max response |
| --- | --- | --- |
| CC(C)=CC/C=C(\C)[C@H]1CC[C@]2(C)[C@@H]1[C@H](O)C[C@@H]1[C@@]3(C)CC[C@H](O)C(C)(C)[C@@H]3[C@@H](O[C@@H]3O[C@H](CO)[C@@H](O)[C@H](O)[C@H]3O)C[C@]12C |  | -11.4% (inactive) |
| CON(C)C(=O)[C@H](O)[C@H](Cc1ccccc1)NC(=O)c1cc2cc(Cl)ccc2[nH]1 |  | -8.5% (inactive) |
| NC[C@@](O)(c1ccc(Cl)cc1)c1ccc(-c2cn[nH]c2)cc1 | 5.8 µM (active) |  |
| C[C@@H]1O[C@@H](O[C@H]2[C@H](OC(=O)[C@]34CCC(C)(C)C[C@H]3C3=CCC5[C@@]6(C)C[C@H](O)[C@H](O[C@@H]7O[C@H](CO)[C@@H](O)[C@H](O)[C@H]7O)[C@@](C)(CO)C6[C@H](O)C[C@@]5(C)[C@]3(C)CC4)OC[C@H](O)[C@@H]2O)[C@H](O)[C@H](O)[C@H]1O[C@@H]1OC[C@@H](O)[C@H](O[C@@H]2OC[C@](O)(CO)[C@H]2O)[C@H]1O (stereo not given in full) |  | -1.81% (inactive) |
| CC(=O)O[C@@H]1[C@@H](O)[C@H](O[C@H]2CC[C@]34C[C@]35CC[C@]3(C)[C@@H]([C@@]6(C)CC[C@@H](C(C)(C)O)O6)[C@@H](O)C[C@@]3(C)[C@@H]5C[C@H](O[C@@H]3O[C@H](CO)[C@@H](O)[C@H](O)[C@H]3O)[C@H]4C2(C)C)OC[C@H]1O |  | -2.54% (inactive) |
| OCC(CO[C@@H]1O[C@H](CO)[C@@H](O)[C@H](O)[C@H]1O)c1ccc2c(c1)OCO2 (stereo not given in full) |  | -1.28% (inactive) |
| COC(=O)N(C)c1c(N)nc(-c2nn(Cc3ccccc3F)c3ncccc23)nc1N |  | -0.877% (inactive) |
| O=C1OCc2cc3cccc(O[C@@H]4O[C@H](CO)[C@@H](O)[C@H](O)[C@H]4O)c3c(O)c21 |  | -24.4% (inactive) |
| CC(=O)O[C@@H]1CC(C)=C2[C@H]1[C@H](C)CC[C@H]2/C=C(\C)C(=O)O |  | -2.45% (inactive) |
| CC(=O)OC1C(=O)C2(C)C(O)CC3OCC3(OC(C)=O)C2C(OC(=O)c2ccccc2)C2(O)CC(OC(=O)C(O)C(NC(=O)c3ccccc3)c3ccccc3)C(C)=C1C2(C)C (stereo not given) | 0.0073 µM (active) |  |
| O=C1CCC(c2ccccc2)(C2CCN(Cc3ccc(I)cc3)CC2)C(=O)N1 (stereo not given) | 18.4 µM (active) |  |
| COc1c2c(cc3c1-c1c(cc4c(c1OC)OCO4)CC(C)C(C)C3)OCO2 (stereo not given) |  | -21.6% (inactive) |
| C[C@@H]1CC[C@]2(C(=O)OC3OC(CO)C(O)C(O)C3O)CC[C@]3(C)C(=CCC4[C@@]5(C)CC[C@H](O)[C@](C)(C(=O)O)C5CC[C@]43C)C2[C@]1(C)O (stereo not given in full) |  | -6.18% (inactive) |
| C[C@@H]1CN(Cc2ccccc2)C[C@H]1c1nc2c(cnn2C2CCOCC2)c(=O)[nH]1 |  | 2.89% (inactive) |
| O=C(COc1cccc2c(=O)[nH]ccc12)c1ccccc1 |  | -5.18% (inactive) |
| CN(CCc1ccc(Nc2ncc(-c3cccnc3)s2)cc1)Cc1ccccc1 | 7.31 µM (active) |  |
| O=C(/C=C/c1cccc(S(=O)(=O)Nc2ccccc2)c1)NO | 3.99 µM (active) |  |
| CC(C)CCC[C@@H](C)[C@H]1CC[C@H]2[C@@H]3CC(=O)[C@H]4C[C@@H](O)CC[C@]4(C)[C@H]3CC[C@]12C |  | -0.18% (inactive) |
| CC1=CCC2C(C)(C)CCC[C@]2(C)[C@@]12CC[C@](C)(CC(=O)O)O2 (stereo not given in full) |  | -11.7% (inactive) |
| Cc1cc(-c2cc(O)ccc2Cl)cc2nnc(Nc3ccc(OCCN4CCCC4)cc3)nc12 | 3.26 µM (active) |  |
